Among the data in the supplement of paper PMC6555819 are PBM binding z-score values, retold here.

The subject of one assay is PPARg:RXRa (NR concentration 180 nM, RXRa partner concentration 90 nM). The assay is described as follows: PBM binding z-score (relative to random genomic background probes); higher = stronger binding; sequences stand for … in GC…GCGATTGACAGCGTAGAATGAAGG
The essentials:
(§1)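 Antibodies against each partner of ligand-free nuclear receptor dimers (one per run) detected binding on custom Agilent 4×180K protein-binding microarrays after 1 h incubation. The double-stranded probes had 34-nt variable regions carrying direct-repeat seeds, single-nucleotide variants, half-site ablations and random human genomic background sequences. Binding z-scores, from regression-normalized fluorescence, use the random background probes as reference.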
Sequence ATCTCTAGGGAAGACTCAGTTCAGTGAAGAACGC came in with a PBM binding z-score of -0.0585.

In the case of ATCTCTAGGTAAGACTCAGTTCAGTGACGAACGC, the PBM binding z-score was 0.47.

In turn, GCTTACGGGTCAAAGGTTATTGCATGAATAGAAT had a PBM binding z-score of 11.3.

AGAGCGAGGGCACGCTGAGTTGATAGCAGAGTAG returned a PBM binding z-score of 0.555.

With GCTATTACTTGAAAGGGCAACCGAATGATTCTCG, the PBM binding z-score was 0.583.

The sequence ACAGACAGGTGATGAAGTTAACTCAGGCTATCAT yielded a PBM binding z-score of 0.514.

Turning to CCTAGTTCGTCAAGGTCACACACGCTATAGGTAC, the PBM binding z-score is 2.52.

With AATACAGGGTCATCGTAGGCCGGAGTACGCACAG, the PBM binding z-score was determined as 6.36.

In turn, CAATCTAGGTCACCGGAAGGTCAAAGTCCGCATG came in with a PBM binding z-score of 10.

Sequence TCTAGTTGGTCACGGAAGTCACACACGACGGGTA returned a PBM binding z-score of 1.27.

Take CCTGCTAGGTCATCGTCAGCTAATCTACAGTATG: the PBM binding z-score is 2.06.

In the case of AGTCAAAGTTCACTAGGTCACGTAAGATTCAGCT, the PBM binding z-score was determined as 9.33.

Sequence CCGAGCAGGCCAATCTGGGTCACTCAAGGCTTGA registered a PBM binding z-score of 2.05.

Sequence AGAATGAGGTTATTTAGATCAGGGAATTGCGGTC gave a PBM binding z-score of 1.33.

As to GCTGCTAGGTCAGGTTGGTCAGCGAACGGGTACG, the PBM binding z-score came out at 0.347.

Consider AGTCAAAGTTCAGGACGAGGTTACGTAAAGCACG, for which the PBM binding z-score came out at 5.02.

With CCGACTGGGGCAGCAAGGTTACCATACCATCCGG, the PBM binding z-score is 0.917.

In turn, CCGAGTGGGGCAAAGGTTACCATACTCAGTACGA returned a PBM binding z-score of 11.

The next assay has as its system PPARg:RXRa 270nM:90nM, anti-RXR (NR concentration 270 nM, RXRa partner concentration 90 nM). The description is as above. An outline of the steps: as §1
The sequence TCTCGGAGGACACGAAGGTCAGAGCTTTCCAGAG showed a PBM binding z-score of 1.45.

Consider GCGACTGGGGCAATGCAGGTTACCATAAGGTTGG, for which the PBM binding z-score came to 1.26.

In the case of TCTAGTTGGTCAAAGGTCACACATTCGAAATGCG, the PBM binding z-score is 9.09.

CCGTCTGGGGCAGAAAGGTTACCATACCATCCGG registered a PBM binding z-score of 1.95.

Take GCTTACGGGTCAAAGGTTGTAGCATGAATAGAAT: the PBM binding z-score amounted to 8.57.

The sequence GCTAGTTGGTCAGTAAAAGGTTACACACCGGTCG had a PBM binding z-score of 2.31.

ATCGAAAGGTCGACGAGCTGAGTATACACCGTTT returned a PBM binding z-score of 2.87.

ACGATTAGTTGACTTAGGGCAACCGATACGACGC came in with a PBM binding z-score of -0.28.

The sequence TCTATTAGTTGACGGGCAACCGACGAGTCCGTTT yielded a PBM binding z-score of 1.62.

With CAAACTAGGTCAGGGTCAAAGTCGGTTTGTGCCA, the PBM binding z-score came out at 7.43.

In turn, TCATATAGGTAATACAGGTGAAAGCCGGCATCTA had a PBM binding z-score of 2.68.

Consider TCTTGTAGATCAAGCAGGTAAAGAAAGCCTGAGT, for which the PBM binding z-score came to 0.967.

AGAATGAGCTTATACGTAGATCAGGGAAGAAAGT had a PBM binding z-score of -0.614.

Sequence TCTTGTCGATCAATAGAGGTTAAGAAAGTGCGCT showed a PBM binding z-score of 1.76.

The sequence TATATAGGGTCAAAGGCCAGAGTACGAATGTCGA displayed a PBM binding z-score of 7.34.

Sequence CCTAGTTGGTCAGGGTCACACACGCTATAGGTAC showed a PBM binding z-score of 3.51.

Regarding TCGAGTAGGTTACCAATGGGGCAATCAGCTTTCT, the PBM binding z-score was 1.02.

Turning to CGTCCAAGGTCAAAGTTCAGTGAAGAGATGACGG, the PBM binding z-score is 8.05.

ATCTCTAGGTAACCAAGTTCAGTAAATGCCGAAC showed a PBM binding z-score of 1.1.

For TCTATTAGTTGATCAGGGCAACCGAAACAGCGGA, the PBM binding z-score worked out at 2.02.

AGTCAATGTTCAGGACGAGGTAACGTAAAGCACG yielded a PBM binding z-score of -0.297.

On to ACTAGTTTGTCAGCTGAGGTCACACACAATTCGG, for which the PBM binding z-score was 2.21.

ATCTCTAGGGAAGACTCAGTTCAGTGAAGAACGC showed a PBM binding z-score of -0.317.

Sequence ATCTCTAGGTAAGACTCAGTTCAGTGACGAACGC showed a PBM binding z-score of 0.379.

Consider GCTTACGGGTCAAAGGTTATTGCATGAATAGAAT, for which the PBM binding z-score amounted to 9.3.

AGAGCGAGGGCACGCTGAGTTGATAGCAGAGTAG: the PBM binding z-score was -0.0392.

Regarding GCTATTACTTGAAAGGGCAACCGAATGATTCTCG, the PBM binding z-score worked out at 0.184.

As for ACAGACAGGTGATGAAGTTAACTCAGGCTATCAT, the PBM binding z-score was -0.0899.

CCTAGTTCGTCAAGGTCACACACGCTATAGGTAC displayed a PBM binding z-score of 3.46.

The sequence AATACAGGGTCATCGTAGGCCGGAGTACGCACAG returned a PBM binding z-score of 5.92.

With CAATCTAGGTCACCGGAAGGTCAAAGTCCGCATG, the PBM binding z-score came to 7.96.

In the case of TCTAGTTGGTCACGGAAGTCACACACGACGGGTA, the PBM binding z-score was found to be 1.85.

CCTGCTAGGTCATCGTCAGCTAATCTACAGTATG had a PBM binding z-score of 2.75.

With AGTCAAAGTTCACTAGGTCACGTAAGATTCAGCT, the PBM binding z-score was 7.67.

In turn, CCGAGCAGGCCAATCTGGGTCACTCAAGGCTTGA showed a PBM binding z-score of 2.12.

In turn, AGAATGAGGTTATTTAGATCAGGGAATTGCGGTC yielded a PBM binding z-score of 1.89.

In the case of GCTGCTAGGTCAGGTTGGTCAGCGAACGGGTACG, the PBM binding z-score was 0.793.

Sequence AGTCAAAGTTCAGGACGAGGTTACGTAAAGCACG gave a PBM binding z-score of 4.89.

For CCGACTGGGGCAGCAAGGTTACCATACCATCCGG, the PBM binding z-score was determined as 0.659.

CCGAGTGGGGCAAAGGTTACCATACTCAGTACGA came in with a PBM binding z-score of 9.62.

For the next assay, the system named is PPARg:RXRa 30nM:10nM, anti-RXR (NR concentration 30 nM, RXRa partner concentration 10 nM). The description is as above. The essentials:
as §1
Turning to TCTCGGAGGACACGAAGGTCAGAGCTTTCCAGAG, the PBM binding z-score worked out at 2.1.

For the sequence GCGACTGGGGCAATGCAGGTTACCATAAGGTTGG, the PBM binding z-score is -0.113.

The sequence TCTAGTTGGTCAAAGGTCACACATTCGAAATGCG returned a PBM binding z-score of 10.8.

CCGTCTGGGGCAGAAAGGTTACCATACCATCCGG gave a PBM binding z-score of 0.171.

GCTTACGGGTCAAAGGTTGTAGCATGAATAGAAT had a PBM binding z-score of 7.45.

With GCTAGTTGGTCAGTAAAAGGTTACACACCGGTCG, the PBM binding z-score amounted to 0.546.

Sequence ATCGAAAGGTCGACGAGCTGAGTATACACCGTTT displayed a PBM binding z-score of 1.17.

In turn, ACGATTAGTTGACTTAGGGCAACCGATACGACGC displayed a PBM binding z-score of 0.0988.

For TCTATTAGTTGACGGGCAACCGACGAGTCCGTTT, the PBM binding z-score came out at 3.47.

CAAACTAGGTCAGGGTCAAAGTCGGTTTGTGCCA returned a PBM binding z-score of 5.39.

TCATATAGGTAATACAGGTGAAAGCCGGCATCTA yielded a PBM binding z-score of 3.73.

As for TCTTGTAGATCAAGCAGGTAAAGAAAGCCTGAGT, the PBM binding z-score is 2.41.

AGAATGAGCTTATACGTAGATCAGGGAAGAAAGT had a PBM binding z-score of -0.0699.

Take TCTTGTCGATCAATAGAGGTTAAGAAAGTGCGCT: the PBM binding z-score was 2.67.

TATATAGGGTCAAAGGCCAGAGTACGAATGTCGA displayed a PBM binding z-score of 5.8.

Consider CCTAGTTGGTCAGGGTCACACACGCTATAGGTAC, for which the PBM binding z-score came to 1.5.

Sequence TCGAGTAGGTTACCAATGGGGCAATCAGCTTTCT showed a PBM binding z-score of 1.

The sequence CGTCCAAGGTCAAAGTTCAGTGAAGAGATGACGG returned a PBM binding z-score of 6.19.

Consider ATCTCTAGGTAACCAAGTTCAGTAAATGCCGAAC, for which the PBM binding z-score was determined as 0.556.

TCTATTAGTTGATCAGGGCAACCGAAACAGCGGA: the PBM binding z-score stood at 3.78.

The sequence AGTCAATGTTCAGGACGAGGTAACGTAAAGCACG showed a PBM binding z-score of 0.071.

ACTAGTTTGTCAGCTGAGGTCACACACAATTCGG: the PBM binding z-score turned out to be 0.672.

ATCTCTAGGGAAGACTCAGTTCAGTGAAGAACGC: the PBM binding z-score was -0.477.

Regarding ATCTCTAGGTAAGACTCAGTTCAGTGACGAACGC, the PBM binding z-score came to 0.0999.

Regarding GCTTACGGGTCAAAGGTTATTGCATGAATAGAAT, the PBM binding z-score came to 8.78.

On to AGAGCGAGGGCACGCTGAGTTGATAGCAGAGTAG, for which the PBM binding z-score is -0.58.

For the sequence GCTATTACTTGAAAGGGCAACCGAATGATTCTCG, the PBM binding z-score was 0.177.

In the case of ACAGACAGGTGATGAAGTTAACTCAGGCTATCAT, the PBM binding z-score is -0.051.

In turn, CCTAGTTCGTCAAGGTCACACACGCTATAGGTAC displayed a PBM binding z-score of 0.804.

AATACAGGGTCATCGTAGGCCGGAGTACGCACAG showed a PBM binding z-score of 2.34.

Sequence CAATCTAGGTCACCGGAAGGTCAAAGTCCGCATG came in with a PBM binding z-score of 6.12.

For TCTAGTTGGTCACGGAAGTCACACACGACGGGTA, the PBM binding z-score was 3.33.

CCTGCTAGGTCATCGTCAGCTAATCTACAGTATG had a PBM binding z-score of 0.439.

Turning to AGTCAAAGTTCACTAGGTCACGTAAGATTCAGCT, the PBM binding z-score is 4.81.

CCGAGCAGGCCAATCTGGGTCACTCAAGGCTTGA displayed a PBM binding z-score of -0.249.

The sequence AGAATGAGGTTATTTAGATCAGGGAATTGCGGTC returned a PBM binding z-score of 0.586.

The sequence GCTGCTAGGTCAGGTTGGTCAGCGAACGGGTACG showed a PBM binding z-score of -0.213.

With AGTCAAAGTTCAGGACGAGGTTACGTAAAGCACG, the PBM binding z-score was found to be 2.32.

As for CCGACTGGGGCAGCAAGGTTACCATACCATCCGG, the PBM binding z-score was -0.509.

For CCGAGTGGGGCAAAGGTTACCATACTCAGTACGA, the PBM binding z-score worked out at 8.52.
